Screening results: PubChem, National Center for Advancing Translational Sciences (NCATS)
The list is not random: actives were taken first. Their share in the collection is about 19%.
TGFb inhibitor: inhibitors of TGF-b signaling; HepG2 CAGA-GFP TGF-b/SMAD3 reporter, GFP fluorescence, 18 h; TGF-beta stimulated, 500 pg/mL final; Potency, µM (highest dose often 46.1 µM), hits mostly inhibitors; hit rate 1.2% among 410,000; AID 588855; also: nearly all actives have a fitted effect of over 65% in size
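Read-out: total well GFP (ex488/em500-530) summed from mean per-cell fluorescence. Cells: HEPG2 CAGA-GFP, 1% FBS DMEM, 18 h at 37 degrees C with 500 pg/mL final TGF-beta. Unstimulated wells served as the full-inhibition control; stimulated DMSO wells = 0%.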
IL1B secr inh: inflammasome signaling inhibition, IL-1 beta readout | hit rate 4.7% among 360,000 | activity change, % at 57.5 µM | AID 743279 | THP-1 LPS/ATP IL-1B secretion, AlphaLISA, 16 h; hits give low values; in the data active = activity change below about -50%; inconclusive = mostly about -30% to -49%
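Secreted IL-1B measured by AlphaLISA bead assay after 16 h compound exposure of THP-1 cells; compounds (final up to 57.5 uM) added 1 h before LPS (250 ng/mL) and ATP (1.25 mM) stimulation; lower signal means less secretion.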
TDP1 cell noCPT: qHTS for Inhibitors of human tyrosyl-DNA phosphodiesterase 1 (TDP1): qHTS in cells in absence of CPT; AID 686978, 2013; hit rate 15% among 420,000; Potency, µM (highest dose often 46.2 µM), usual class: inhibitors; DT40 Tdp1-/- hTDP1 cells, no CPT, ATP luminescence, 48 h; also: nearly all actives have a fitted effect of over 55% in size
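Compound effects on proliferation are scored in DT40 Tdp1-/-;hTDP1 cells in the absence of CPT. ATP levels (CellTiter-Glo luminescence) are recorded after a ≥48 hr, 37 °C incubation.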
S-ASM inh: inhibitors of human secretory acid sphingomyelinase. Potency, µM (titrated, usually from 57.5 µM), actives largely listed as inhibitors. AID 504937. hit rate 0.006% among 340,000. placental ASM, HMU-PC fluorogenic substrate, 60 min
Target sequence (P17405 47-631 limits assumed): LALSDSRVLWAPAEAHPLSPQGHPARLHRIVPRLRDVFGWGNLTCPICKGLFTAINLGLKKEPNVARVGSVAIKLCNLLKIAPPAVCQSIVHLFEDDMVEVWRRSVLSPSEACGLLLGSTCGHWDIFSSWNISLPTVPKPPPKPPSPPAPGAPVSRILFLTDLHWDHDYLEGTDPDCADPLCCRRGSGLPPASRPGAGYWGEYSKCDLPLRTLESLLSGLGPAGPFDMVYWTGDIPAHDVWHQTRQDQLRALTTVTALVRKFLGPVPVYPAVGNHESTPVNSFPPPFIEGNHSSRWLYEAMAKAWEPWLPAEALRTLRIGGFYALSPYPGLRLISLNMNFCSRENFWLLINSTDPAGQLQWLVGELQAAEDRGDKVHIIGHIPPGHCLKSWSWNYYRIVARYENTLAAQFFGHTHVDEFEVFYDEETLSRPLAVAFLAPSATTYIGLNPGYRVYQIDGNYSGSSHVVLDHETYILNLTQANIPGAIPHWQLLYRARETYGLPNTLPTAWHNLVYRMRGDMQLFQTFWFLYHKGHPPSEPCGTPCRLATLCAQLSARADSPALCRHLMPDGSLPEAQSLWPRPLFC
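Human placenta-derived ASM preincubated with compound 10 min at room temperature, then reacted with 9 uM (final) fluorogenic HMU-PC substrate for 60 min at 37 C. Stop solution raises pH to 10; fluorescence read at Ex 386/Em 447 nm.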
HepG2 tox-1: counter-screen for TGF-b inhibitors: cytotoxicity in HepG2 cells. Potency, µM (series often up to 46.1 µM), usual class: cytotoxic. HepG2 CAGA-GFP viability, ATP luminescence, 18 h. hit rate 0.76% among 410,000. AID 588856
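CellTiter-Glo luminescence gave cytotoxicity after 18 hours at 37 degrees C. The cells were HepG2 CAGA-GFP in 1% FBS DMEM, stimulated with 500 pg/mL TGF-beta after compound addition. %Activity was normalised to no-cell wells (complete cell-killing) and DMSO (no toxicity), and curves were fitted and classified.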
DT40 TDP1 CPT: growth inhibition of DT40 Tdp1-/-;hTDP1 cells with camptothecin (screen for TDP1 inhibitors); hit rate 12% among 420,000; chicken DT40 Tdp1-/-;hTDP1 cells + 20 nM CPT, ATP luminescence, 48 h; AID 686979; Potency, µM (doses to about 46.2 µM), usual class: inhibitors; also: nearly all actives have a fitted effect of over 55% in size
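Cell growth measured by CellTiter-Glo luminescence after a minimum 48 h, 37 C compound exposure with 20 nM CPT in Tdp1-knockout DT40 cells stably expressing hTDP1, seeded 400/well; qHTS titration format.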
TGFb CAGA inh: confirmation of TGF-b signaling inhibitors in HepG2 reporter cells | shares compounds with TGFb inhibitor | AID 720534 | hit rate 63% among 1,600 | HepG2 CAGA-GFP TGF-b reporter, GFP fluorescence, 18 h; cells stimulated with TGF-beta, 500 pg/mL | Potency, µM (doses to about 46.1 µM), most hits filed as inhibitors; also: nearly all actives have a fitted effect of over 65% in size
HepG2 tox-2: counter-screen for TGF-b inhibitors: cytotoxicity in HepG2 cells; shares compounds with TGFb inhibitor; HepG2 CAGA-GFP viability, ATP luminescence, 18 h; cells stimulated with TGF-beta, 500 pg/mL; Potency, µM (doses to about 46.1 µM), most hits filed as inhibitors; hit rate 27% among 1,600; AID 720535; also: nearly all actives have a fitted effect of over 70% in size
TGFb CCL64 inh: blocks TGF-b signaling in CCL64 reporter cells; shares compounds with TGFb inhibitor; CCL64 CAGA-GFP reporter, TGF-b stimulated, GFP fluorescence, 18 h; Potency, µM (titrated, usually from 46.1 µM), actives largely listed as inhibitors; hit rate 41% among 1,600; also: nearly all actives have a fitted effect of over 65% in size
COP TGFb inh: TGF-b inhibition validated with COP promoter. shares compounds with TGFb inhibitor. HepG2 COP-GFP TGF-b reporter, GFP fluorescence, 18 h; cells stimulated by added recombinant TGF-beta. Potency, µM (titrated, usually from 46.1 µM), actives largely listed as inhibitors. hit rate 3% among 1,600. AID 720537; also: nearly all actives have a fitted effect of over 70% in size
Numbers stand for hits; i = inactive; ? = inconclusive; nt = not tested or not shown. Unless noted, calls follow the shape of the dose curve; as a rule, active = well fitted curve in the direction sought with a large enough effect; inconclusive = small, poorly fitted or top-dose-only effect, or another doubt; inactive = no such curve, though single readings can be large; an effect the other way counts as inactive or inconclusive.

SMILES	TGFb inhibitor	IL1B secr inh	TDP1 cell noCPT	S-ASM inh	HepG2 tox-1	DT40 TDP1 CPT	TGFb CAGA inh	HepG2 tox-2	TGFb CCL64 inh	COP TGFb inh
Cc1ccc(-c2ccc(CN3C(C(C)C)C(=O)N(Cc4cn(CCC5OCCO5)nn4)CCS3(=O)=O)cc2)c(C)c1 (stereo not drawn)	11.2µM	?	18.4µM	nt	i	9.2µM	23.1µM	?	23.1µM	i
O=C(Nc1ccccc1)c1cc(C2CCCCN2S(=O)(=O)c2ccc(F)cc2F)on1 (stereo not drawn)	i	i	?	nt	i	i	nt	nt	nt	nt
O=P(C1=C(N2CCOCC2)/C(=C\c2ccccc2)CC1)(N1CCOCC1)N1CCOCC1	i	i	i	i	i	i	nt	nt	nt	nt
COc1cc(/C=C2/C(=O)CNC2=O)ccc1O	i	i	i	i	i	i	nt	nt	nt	nt
COc1ccc(OC)c(Nc2nc(NCCC(C)C)nc(N)c2[N+](=O)[O-])c1	i	i	?	i	i	?	nt	nt	nt	nt
O=C(c1cccc([N+](=O)[O-])c1)c1ccc2c(c1)OCCOCCOCCOCCO2	i	i	?	i	i	i	nt	nt	nt	nt
CC[C@@H]1C(c2ccccc2)=NN(c2ccccc2)[C@H]1C(=O)N1CCOC1=O	?	i	i	i	i	i	i	i	i	i
Cc1cccc(C)c1OCC(=O)Nc1oc(-c2ccccc2)c(-c2ccccc2)c1C#N	12.6µM	i	?	i	i	?	?	?	?	i
CCOc1ccccc1CNC(=O)C1CCN(S(=O)(=O)c2ccc3c(ccn3C)c2)CC1	i	nt	?	nt	i	?	nt	nt	nt	nt
CC(NCC(O)COCCC12CC3CC(CC(C3)C1)C2)c1ccccc1 (stereo not drawn)	7.9µM	-98	15µM	i	7.1µM	6.5µM	?	21µM	?	?
COc1cc(OC)cc(-c2c(C#Cc3ccsc3)c3cc(-c4ccc(CN5CCOCC5)cc4)ccc3n2C)c1	i	i	?	i	i	i	nt	nt	nt	nt
Cc1cc(N2CCN(c3ccccc3)CC2)n2cc(-c3ccccc3)nc2n1	?	-68.1	10.3µM	i	i	?	?	i	i	i
Cc1ccc(SCC(=O)Nc2cc([N+](=O)[O-])ccc2O)cc1	17.8µM	i	i	i	i	i	4.61µM	?	?	i
COc1ccccc1OCC(=O)NCC1(N(C)C)CCCCC1	i	nt	i	nt	i	i	nt	nt	nt	nt
C[C@]12c3[nH]c4ccc(Cl)cc4c3CCN1C(=O)[C@@H](CC(=O)NCc1cccc(C(F)(F)F)c1)C[C@@H]2C(=O)N1CCOCC1	10µM	-55.9	?	i	i	?	16.4µM	i	14.6µM	i
O=C1c2ccccc2C(c2nnnn2Cc2ccccc2)N1CCc1ccccc1F (stereo not drawn)	nt	i	i	nt	nt	?	nt	nt	nt	nt
O=C1OCCN1C(=O)[C@H]1[C@H](c2ccc([N+](=O)[O-])cc2)C(c2cccc(Cl)c2)=NN1c1ccccc1	?	?	i	i	i	i	i	i	i	i
CC(C)NC(=O)C1CCCN(S(=O)(=O)c2cccc3nonc23)C1 (stereo not drawn)	i	i	i	i	i	i	nt	nt	nt	nt
Cc1cccc(NC(=O)/C=C/c2ccc([N+](=O)[O-])s2)c1	?	-97.1	2.59µM	i	i	2.59µM	?	5.17µM	2.59µM	i
O=C(O)Cc1ccc(C(=O)c2ccccc2)s1	i	i	i	i	i	i	nt	nt	nt	nt
NC(=S)NN=Cc1c[nH]c2nccnc12	13µM	i	13µM	nt	i	16µM	?	?	i	i
O=C(CCCN1C(=O)/C(=C/c2ccccc2Cl)SC1=S)NNC(=O)c1ccncc1	i	?	?	i	i	?	nt	nt	nt	nt
O=C(CCNC(=O)c1ccccc1Cl)Nc1cc(C(F)(F)F)ccc1N1CCCC1	i	i	i	i	i	i	nt	nt	nt	nt
O=S(=O)(NC1CCCC1)c1ccc(S(=O)(=O)N2CCc3ccccc32)cc1	?	i	16.4µM	i	i	16.4µM	9.2µM	i	i	i
Cc1cc(NC(=O)C(C)SCC(=O)Nc2ccccc2OC(F)F)no1 (stereo not drawn)	i	i	i	i	i	i	nt	nt	nt	nt
SMILES	TGFb inhibitor	IL1B secr inh	TDP1 cell noCPT	S-ASM inh	HepG2 tox-1	DT40 TDP1 CPT	TGFb CAGA inh	HepG2 tox-2	TGFb CCL64 inh	COP TGFb inh
Brc1cc(Br)c2ncnc(N3CCCCC3)c2c1	6.3µM	i	13µM	i	i	21µM	9.2µM	4.1µM	?	i
COc1ccccc1C(=O)Nc1ccc(C2=NNC(=O)CC2C)cc1 (stereo not drawn)	i	i	?	i	i	i	nt	nt	nt	nt
Cc1c(Cl)cccc1NC(=O)COCc1cc(-c2ccc3c(c2)OCO3)on1	i	nt	?	nt	i	?	nt	nt	nt	nt
Cc1ccc(NC(=O)NC2CCCCC2)cc1Cl	i	?	i	i	i	i	nt	nt	nt	nt
CCOC(=O)c1cccc(NC(=O)NCCc2c(C)nn(C)c2C)c1	i	nt	?	nt	i	i	nt	nt	nt	nt
Cc1cc(=O)[nH]c2ccc(S(=O)(=O)NC3CCCCC3)cc12	i	i	i	i	i	?	nt	nt	nt	nt
COc1ccc(Cl)cc1NC(=O)CN(C)C(=O)CCc1nc2ccccc2c(=O)[nH]1	i	i	i	i	i	?	nt	nt	nt	nt
COc1ccc2nc(NC(=O)c3ccc([N+](=O)[O-])o3)sc2c1	8.9µM	-88	13µM	i	i	23µM	2.3µM	21µM	12µM	i
CN(C(=O)c1ccc(NC(=O)Cc2cccc(NC(=O)C3CCN(C(=O)CCc4ccccc4)CC3)c2)cc1)C1CCCC1	13µM	i	?	i	i	?	?	i	i	i
CCOc1ccc(OCCN2CCCCC2)cc1	?	i	i	i	i	i	nt	nt	nt	nt
